Most compounds without a hit are left out; they make up all but 14% or so of the library.
HADH2 inhib: blocks human hydroxyacyl-CoA dehydrogenase type II; Q99714; recombinant HADH2, NADH fluorescence, beta-hydroxybutyryl-CoA; Potency, µM (titrated, usually from 57.1 µM), without a hit: at the top dose activity change, negative = inhibition, most hits filed as inhibitors; hit rate 3.4% among 73,000; AID 886; further: potency means the concentration at half of the fitted maximal effect; on the % scale 0 is the no-effect control and ±100 the full control effect; nearly all actives have a fitted effect of over 60% in size
Target sequence (Q99714 whole entry, looked up, one chain of several): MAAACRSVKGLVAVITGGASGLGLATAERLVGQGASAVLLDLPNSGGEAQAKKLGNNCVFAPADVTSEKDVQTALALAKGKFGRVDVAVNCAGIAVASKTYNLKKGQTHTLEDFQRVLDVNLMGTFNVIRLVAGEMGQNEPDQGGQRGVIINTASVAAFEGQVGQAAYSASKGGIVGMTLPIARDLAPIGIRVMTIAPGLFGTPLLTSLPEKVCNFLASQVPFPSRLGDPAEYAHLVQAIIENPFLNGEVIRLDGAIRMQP
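E. coli-expressed His-tagged HADH2 tested at 20 nM in alkaline Tris buffer (pH 9.0); oxidation of 90 uM beta-hydroxybutyryl-CoA with 1 mM NAD+ tracked fluorimetrically for 4 min.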
A350 fluor: compound fluoresces in the Alexa 350 spectral region; Compound autofluorescence, 340/450 nm, Alexa 350 dye-equivalents; hits give high values; max dye-equivalent concentration, M; hit rate 11% among 59,000; in the data active means max dye-equivalent concentration above about 10 nM; inconclusive means mostly about 1.1 nM to 9.6 nM
HSD17B inh: HSD17B dehydrogenase inhibition; Q99714; recombinant HSD17B10, NADH fluorescence kinetic; Potency, µM (series often up to 57.1 µM), for inactives: at the top dose activity change, negative = inhibition, most hits filed as inhibitors; hit rate 7.6% among 75,000; AID 893;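 further: the protocol describes HADH2 (HSD17B10) and not the HSD17B4 of the title; potency means the concentration at half of the fitted maximal effect; on the % scale 0 is the no-effect control and ±100 the full control effect; nearly all actives have a fitted effect of over 70% in size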
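Enzyme plus compound, 15 min room temperature; substrate mix added (NAD+ 1 mM, beta-hydroxybutyryl-CoA 90 uM final); plates read kinetically for NADH fluorescence. HADH2 was His-tagged, E. coli-derived, 20 nM.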
CRE-bla Fsk: alters forskolin-stimulated CRE reporter signaling in CHO cells; CHO CRE-bla reporter (cAMP response element driving beta-lactamase), forskolin EC10, beta-lactamase ratio; Potency, µM (titrated, usually from 38.2 µM), for inactives: at the highest dose activity change, negative = inhibition, actives largely listed as activators; hit rate 2.5% among 71,000; AID 662; active means well fitted activation curve with a large enough effect in the signal ratio, with a control signal flat, not every such curve was filed as active; inconclusive means small, poorly fitted or top-dose-only effect, or effect the other way, or a change in a side signal; the % refers to the signal ratio; further: potency means the concentration at half of the fitted maximal effect; % of control where 0% means no effect
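CHO CRE-bla cells, overnight plating in Opti-MEM with 0.5% dialyzed FBS; cpd titration + EC10 NKH 477, 3 h 37 °C; CCF4 2 h RT; ex 405/em 460 vs 530 ratio → %Activity, AC50.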
AID923: qHTS Assay for Allosteric/Competitive Inhibitors of Caspase-1: Spectroscopic Profiling in AFC Spectral Region | compound fluorescence, AFC spectral region (405/520 nm) | Potency, µM (titrated, usually from 57.5 µM), without a hit: top-dose fluorescence increase, actives largely listed as activators | hit rate 1.1% among 75,000 | AID 923, 2007; further: potency means the concentration at half of the fitted maximal effect; 0% is about no effect
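Compound autofluorescence profiled at 405 nm ex/520 nm em during kinetic caspase 1 run (50 nM enzyme, 5 uM Ac-WEHD-AFC, HEPES pH 7.5, 10 mM DTT). Titration up to 57 uM; baseline from regression intercept, normalized to AFC standard curve.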
4MU fluor: compound fluoresces in the 4-MU spectral region; hit rate 11% among 59,000; compound autofluorescence, 340/450 nm, 4-MU equivalents; hits give high values; AID 589; max dye-equivalent concentration, M; in the data active means max dye-equivalent concentration above about 10 nM; inconclusive means mostly about 1.1 nM to 9.6 nM
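Compounds in 100 mM Tris, pH 8.0, sat 15 min at room temperature before fluorescence was read at 340 nm excitation/450 nm emission; a per-plate six-point 4-MU standard curve converted signals to dye-equivalent concentration at each compound concentration.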
CHO via 24h: cytotoxicity in CRE-bla CHO cells at 24 h; 120 tested, under 10 active; activity, negative = viability loss, % at 46.1 µM; CRE-bla CHO viability, ATP luminescence, 24 h; AID 905; shares compounds with CRE-bla Fsk
CHO via 40h: cytotoxicity in CRE-bla CHO cells at 40 h | shares compounds with CRE-bla Fsk | Potency, µM, without a hit: max response, actives largely listed as inhibitors | AID 906 | 120 tested, under 10 active | CRE-bla CHO viability, ATP luminescence, 40 h
CREB luc CRC: boosts CRE luciferase signal in HEK293 cells; shares compounds with CRE-bla Fsk; HEK293 CRE-luc2P, NKH477 EC10 potentiation, luminescence, 4 h; Potency, µM (series often up to 38.3 µM), without a hit: at the highest dose activity, positive = activation, hits mostly activators; hit rate 80% among 120; AID 907
* = called active by the depositor; i = inactive; ? = inconclusive; / = not tested or not shown; [ ] = another dose, or the depositor's remark. Unless noted, the call rests on the fitted dose curve; in most records, active means well fitted curve in the direction sought with a large enough effect; inconclusive means small, poorly fitted or top-dose-only effect, or another doubt; inactive means no such curve, though single readings can be large; an effect the other way counts as inactive or inconclusive.

SMILES	HADH2 inhib	A350 fluor	HSD17B inh	CRE-bla Fsk	AID923	4MU fluor	CHO via 24h	CHO via 40h	CREB luc CRC
COC(=O)c1ccc(CSc2ccc3nnc(-c4ccc(OC)c(OC)c4)n3n2)o1	-6.6%	i	?	1.58µM*	-0.8%	i	-20.0	-27.6%	2µM*
COc1ccc(C(=O)NCCn2ccc3ccccc32)c(OC)c1	3.1%	i	4.1%	-2.5%	-1.7%	i	/	/	/
CCOC(=O)c1cnc2c(cnn2CC)c1NN=C(C)C	?	1.98e-08M*	?	1µM*	-0.3%	3.16e-08M*	-17.6	?	3.16µM*
O=C(c1nc2nc(-c3ccccc3)cc(C(F)(F)F)n2n1)N1CCOCC1	?	?	?	5.7%	2.2%	?	/	/	/
O=C(O)/C=C\C(=O)Nc1ccc2c(c1)-c1ccccc1C2	-2.6%[11.4 µM]	i	?	14.8%[7.6 µM]	1.1%[11.5 µM]	i	/	/	/
COc1cc(-c2nnc3sc(C4CCCCC4)nn23)cc(OC)c1OC	-5.4%	i	-28.2%	1µM*	-3.4%	i	?	?	0.126µM*
O=C(CSc1ncccc1-c1nc2ccccc2[nH]1)NC1CC1	-13.7%	?	-18.7%	2.8%	2.1%	?	/	/	/
CSc1nnc2c3ccccc3n(CCc3ccccc3)c2n1	-2.6%[11.4 µM]	/	-26.8%	0.0158µM*	0.9%	/	?	?	3.16µM*
CCc1nc2nc(C)cc(Nc3cccc(C(F)(F)F)c3)n2n1	-2.0%	i	-12.9%	3.98µM*	0.2%	i	-16.5	-28.4%	12.6µM*
N[C@H](Cn1ccc(=O)n(Cc2ccccc2C(=O)O)c1=O)C(=O)O	-5.0%	/	-5.5%	-2.3%	-0.7%	/	/	/	/
COC(=O)c1ccc(CSc2nc3c(cnn3-c3ccc(F)cc3)c(=O)[nH]2)o1	?	?	?	12.6µM*	2.8%	i	-3.5	-18.3%	5.01µM*
CN(C)c1nc(N(C)C)nc(N(C)C)n1	?	i	-0.8%	5.8%[17.1 µM]	1.5%	i	3.0	-2.6%	?
CCc1nc(SCC(=O)Nc2ccc3c(c2)OCCO3)c2oc3ccccc3c2n1	17.4%	i	-11.2%	0.398µM*	0.1%	i	?	31.6µM*	3.98µM*
Cc1cccc([N+](=O)[O-])c1C	5.1%	/	-6.0%	-8.9%	-1.8%	/	/	/	/
O=S(=O)(c1ccc2c(c1)OCCO2)N1CCC(O)(c2ccc(Cl)cc2)CC1	3.2%	i	22.2%	1.4%	1.7%	i	-2.2	-6.1%	?
CCCOC(=O)c1[nH]c2c(c1C)C(=O)CC(c1ccc(OC)c(OC)c1)C2 (stereo not drawn)	10.6%	i	-8.6%	6.8%	-1.7%	i	/	/	/
COc1ccc(/C(O)=C(\C#N)c2nc3ccccc3n2C)cc1OC	1.8%	?	-11.4%	5.01µM*	1.0%	1.36e-08M*	-9.0	-18.7%	4.47µM*
O=C(c1ccncc1)N1CCC[C@@]2(CCN(c3cccc(-c4ccccc4)c3)C2)C1	4.4%	i	-14.0%	1.4%	-0.5%	i	/	/	/
Cc1cccc2cc(C#N)c(SCC(=O)N3CCC(C)CC3)nc12	5.1%	?	-19.6%	?	5.9%	?	/	/	/
Cc1sc2nc(SCc3nc4ccccc4[nH]3)n(Cc3ccco3)c(=O)c2c1C	4.7%	?	0.6%	0.631µM*	2.1%	?	-16.5	?	1.58µM*
COc1ccc(CNc2nc(-c3ccccc3CN(C)C)nc3ccccc23)c(OC)c1	20.2%	i	-9.1%	?	-1.0%	i	/	/	/
CC(=O)N1CCN(c2ccc(Nc3nc(C)nc4c3oc3ccccc34)cc2)CC1	-6.6%	i	?	1µM*	-0.8%	i	-10.3	?	?
Cc1onc(-c2ccccc2Cl)c1C(=O)Nc1ccc(F)c(F)c1	2.8%	i	-2.3%	-6.5%	0.4%	i	/	/	/
COc1ccc(S(=O)(=O)N(CC(=O)O)c2ccc(C)cc2)cc1	-3.3%	/	4.6%	/	6.9%	/	/	/	/
O=C(c1ccco1)N1CCN(C(=O)C2CCCc3c2[nH]c2ccc(Cl)cc32)CC1 (stereo not drawn)	-4.3%	i	-1.3%	-23.3%	-0.9%	i	/	/	/
SMILES	HADH2 inhib	A350 fluor	HSD17B inh	CRE-bla Fsk	AID923	4MU fluor	CHO via 24h	CHO via 40h	CREB luc CRC
Cc1nc(SCC(=O)Nc2ccc3c(c2)OCCO3)c2oc3ccccc3c2n1	27.9%	i	-5.6%	0.251µM*	0.3%	i	-9.8	-20.4%	5.01µM*
Cc1nn(-c2ccccc2)c2sc(C(=O)N(CC(=O)NC(C)(C)C)Cc3ccco3)cc12	-6.9%	i	-29.1%	18.4%	1.6%	i	?	?	12.6µM*
CC(C)Sc1nc2c(c(=O)n1C)SC(C)C2 (stereo not drawn)	-10.2%	/	7.2%	?	-3.0%	/	/	/	/
O=S(=O)(c1ccc2c(c1)OCCO2)N1CCN(c2cccc(Cl)c2)CC1	5.2%	i	-2.3%	?	0.0%	i	/	/	/
C=CCNc1nc(Nc2ccc(OC)cc2OC)nc(OCC)n1	8.0%	i	-3.8%	5.01µM*	3.9%	i	-1.3	-10.7%	10µM*
CC(C)CC(N)C(=O)NC(C)C(=O)O (stereo not drawn)	/	/	-7.9%	/	-0.8%	/	/	/	/
O=C(O)NCc1ccccc1 (tested in a mixture with another compound)	6.9%[11.4 µM]	i	-3.1%[11.4 µM]	0.5%[7.6 µM]	-0.2%[11.5 µM]	i	/	/	/
CCc1ccccc1NC(=O)CCc1nc(-c2ccc(C)cc2)no1	5.6%	i	0.7%	-8.7%	0.0%	i	/	/	/
CCCCCOC(=O)c1[nH]c2c(c1C)C(=O)CC(c1ccco1)C2 (stereo not drawn)	-3.5%	/	-14.4%	0.0794µM*	-0.1%	/	-22.2	-26.7%	-16.5%
CC(=O)Nc1ccc(OC[C@@H](O)CNC(C)C)cc1	14.2%	i	-5.1%	?	-0.5%	i	/	/	/
CCNc1nc(NC(C)(C)C)nc(N(C#N)CC)n1	12.5%	i	-5.0%	?	2.4%	i	-12.2	-25.0%	1.26µM*
COc1ccc(-c2cc(=O)c3c(O)c(OC)c(OC)c(OC)c3o2)cc1OC	/	/	1.8%	/	-1.7%	/	/	/	/
Cc1noc(NS(=O)(=O)c2ccc(NC(=O)Nc3ccc(Cl)c(Cl)c3)cc2)c1C	-12.9%	i	9.1%	?	1.2%	i	/	/	/

Source: PubChem BioAssay (National Center for Advancing Translational Sciences (NCATS))
